In PubChem BioAssay:
Activity calls are given as the source filed them.

Columns and labels:
[1] = small molecules captured by biotinylated probe aFSTL3 – biochemical, small-molecule microarray, fluorescence 635/667, stem cell growth factor project, primary screen (AID 1064); settings: higher = more signal;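 note: measures binding of the biotinylated anti-FSTL3 antibody to printed compounds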
[2] = binders from COS7 lysate, DM2A8 probe, primary screen, torsin A project, cell lysate, small-molecule microarray, fluorescence 635/667 (AID 1065); settings: higher = more signal, COS7 lysate expressing mutant human TOR1A
[3] = small molecules captured by biotinylated probe aFGF2 – biochemical, small-molecule microarray, fluorescence 635/667, stem cell growth factor project, primary screen (AID 1067); settings: higher = more signal;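 note: measures binding of biotinylated aFGF2 protein to printed compounds on slides; z-score merges feature fluorescence and signal-to-noise across triplicate slides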
[4] = small molecules captured by biotinylated probe aFGF10 – biochemical, small-molecule microarray, fluorescence 635/667, stem cell growth factor project, primary screen (AID 1071); settings: higher = more signal;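 note: score merges 667 nm spot intensity and signal to noise from triplicate slides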
[5] = biological target: Neurogenic locus notch homolog protein 2 (Homo sapiens) (UniProt Q04721); test: small molecules binding Notch2 protein – biochemical, small-molecule microarray, 635 nm fluorescence, stem cell growth factors, primary screen (AID 1073); settings: higher = more signal
Neurogenic locus notch homolog protein 2 (Homo sapiens), sequence (Q04721 whole entry, looked up, canonical isoform): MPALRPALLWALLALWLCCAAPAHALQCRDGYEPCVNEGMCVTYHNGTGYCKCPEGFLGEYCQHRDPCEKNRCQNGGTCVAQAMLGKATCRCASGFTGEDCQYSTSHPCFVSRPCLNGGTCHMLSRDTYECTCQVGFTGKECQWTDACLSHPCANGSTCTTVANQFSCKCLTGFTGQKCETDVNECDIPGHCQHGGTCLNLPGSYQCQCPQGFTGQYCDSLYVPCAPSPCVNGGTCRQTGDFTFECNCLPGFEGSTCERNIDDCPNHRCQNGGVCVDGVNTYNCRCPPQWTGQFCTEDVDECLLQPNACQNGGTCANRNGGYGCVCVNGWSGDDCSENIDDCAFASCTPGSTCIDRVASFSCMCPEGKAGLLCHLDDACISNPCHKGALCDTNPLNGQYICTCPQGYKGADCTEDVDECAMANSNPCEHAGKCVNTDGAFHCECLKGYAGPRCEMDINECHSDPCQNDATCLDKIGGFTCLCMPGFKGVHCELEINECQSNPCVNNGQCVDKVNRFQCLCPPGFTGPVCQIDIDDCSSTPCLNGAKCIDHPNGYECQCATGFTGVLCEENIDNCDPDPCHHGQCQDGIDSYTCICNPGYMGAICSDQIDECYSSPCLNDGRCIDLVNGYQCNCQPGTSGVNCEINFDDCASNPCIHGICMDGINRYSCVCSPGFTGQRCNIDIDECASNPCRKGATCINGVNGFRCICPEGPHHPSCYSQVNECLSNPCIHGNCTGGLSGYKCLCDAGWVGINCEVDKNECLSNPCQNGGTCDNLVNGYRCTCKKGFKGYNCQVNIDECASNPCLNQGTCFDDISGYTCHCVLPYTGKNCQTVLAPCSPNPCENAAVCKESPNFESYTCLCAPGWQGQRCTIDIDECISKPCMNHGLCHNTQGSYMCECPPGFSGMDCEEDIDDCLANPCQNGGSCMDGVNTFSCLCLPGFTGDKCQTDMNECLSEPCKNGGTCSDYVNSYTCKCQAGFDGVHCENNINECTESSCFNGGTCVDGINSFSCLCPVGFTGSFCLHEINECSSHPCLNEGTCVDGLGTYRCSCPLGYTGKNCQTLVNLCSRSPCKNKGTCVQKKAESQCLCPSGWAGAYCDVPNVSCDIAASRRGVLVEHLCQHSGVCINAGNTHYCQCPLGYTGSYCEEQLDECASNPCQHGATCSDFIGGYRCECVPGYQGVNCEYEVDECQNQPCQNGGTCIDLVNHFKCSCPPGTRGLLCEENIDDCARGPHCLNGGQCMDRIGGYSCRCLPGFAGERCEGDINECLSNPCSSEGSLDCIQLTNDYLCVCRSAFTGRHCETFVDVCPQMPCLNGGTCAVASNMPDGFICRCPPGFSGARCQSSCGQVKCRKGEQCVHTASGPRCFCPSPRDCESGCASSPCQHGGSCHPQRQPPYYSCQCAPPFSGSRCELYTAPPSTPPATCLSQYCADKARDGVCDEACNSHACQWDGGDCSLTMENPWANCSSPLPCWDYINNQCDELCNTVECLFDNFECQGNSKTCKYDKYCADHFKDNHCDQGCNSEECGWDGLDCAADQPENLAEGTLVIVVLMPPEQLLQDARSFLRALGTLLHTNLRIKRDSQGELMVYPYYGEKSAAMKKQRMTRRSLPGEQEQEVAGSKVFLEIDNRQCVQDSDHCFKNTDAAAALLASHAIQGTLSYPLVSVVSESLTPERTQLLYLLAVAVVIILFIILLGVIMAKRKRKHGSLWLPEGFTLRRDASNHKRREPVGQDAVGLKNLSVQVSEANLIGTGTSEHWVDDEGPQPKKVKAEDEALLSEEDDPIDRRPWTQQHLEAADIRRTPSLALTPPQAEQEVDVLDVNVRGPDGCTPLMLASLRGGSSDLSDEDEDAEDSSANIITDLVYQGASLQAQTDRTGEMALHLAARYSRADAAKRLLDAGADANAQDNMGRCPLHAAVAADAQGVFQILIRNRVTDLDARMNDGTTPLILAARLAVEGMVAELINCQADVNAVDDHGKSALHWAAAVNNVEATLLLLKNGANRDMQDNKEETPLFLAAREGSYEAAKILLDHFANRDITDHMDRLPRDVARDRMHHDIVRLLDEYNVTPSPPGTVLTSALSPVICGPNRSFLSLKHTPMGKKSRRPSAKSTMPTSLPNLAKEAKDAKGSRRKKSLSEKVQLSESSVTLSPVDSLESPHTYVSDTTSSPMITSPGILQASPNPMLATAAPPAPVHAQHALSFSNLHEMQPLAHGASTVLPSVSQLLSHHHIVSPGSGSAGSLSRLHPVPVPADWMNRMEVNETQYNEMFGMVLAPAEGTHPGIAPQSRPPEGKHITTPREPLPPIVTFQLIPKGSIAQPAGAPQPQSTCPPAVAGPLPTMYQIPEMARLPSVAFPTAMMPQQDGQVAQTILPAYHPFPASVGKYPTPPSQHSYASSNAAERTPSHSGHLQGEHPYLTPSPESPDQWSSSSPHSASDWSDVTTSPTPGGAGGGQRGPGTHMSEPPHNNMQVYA

[6] = biological target: Pro-neuregulin-1, membrane-bound isoform (Homo sapiens) (UniProt Q02297); test: small molecules binding neuregulin-1 protein – biochemical, small-molecule microarray, fluorescence 635/667, psychiatric disease protein project, primary screen (AID 1075); settings: NRG1 binding, 635 nm fluorescence, higher = more signal;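 note: score combines 667 nm spot fluorescence with signal to noise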
Pro-neuregulin-1, membrane-bound isoform (Homo sapiens), sequence (Q02297 whole entry, looked up, the tested form may be a part, canonical isoform): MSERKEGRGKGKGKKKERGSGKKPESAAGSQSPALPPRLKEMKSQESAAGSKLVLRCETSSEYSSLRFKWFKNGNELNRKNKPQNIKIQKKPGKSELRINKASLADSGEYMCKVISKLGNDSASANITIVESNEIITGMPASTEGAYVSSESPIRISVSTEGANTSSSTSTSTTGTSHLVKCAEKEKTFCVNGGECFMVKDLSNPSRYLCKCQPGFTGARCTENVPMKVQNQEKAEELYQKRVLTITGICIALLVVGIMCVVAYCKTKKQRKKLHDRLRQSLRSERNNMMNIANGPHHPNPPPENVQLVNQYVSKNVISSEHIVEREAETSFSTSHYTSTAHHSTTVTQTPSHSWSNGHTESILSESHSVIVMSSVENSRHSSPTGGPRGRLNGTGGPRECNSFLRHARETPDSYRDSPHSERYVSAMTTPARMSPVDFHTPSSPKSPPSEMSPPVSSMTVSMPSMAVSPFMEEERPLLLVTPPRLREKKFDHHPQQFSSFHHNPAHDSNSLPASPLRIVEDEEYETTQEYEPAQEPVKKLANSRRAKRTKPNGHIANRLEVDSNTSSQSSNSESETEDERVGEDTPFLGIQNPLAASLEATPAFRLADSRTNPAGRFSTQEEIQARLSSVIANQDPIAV

[7] = test system: Neuregulin-1 EGF-like domain; test: small molecules binding NRG1 EGF domain – biochemical, small-molecule microarray, 635 nm fluorescence, primary screen (AID 1081); settings: higher = more signal;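 note: binding of the protein to compounds printed on small-molecule microarray slides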
[8] = FRG1 expression reporter modulators in myotubes – cell-based, C2C12 myotubes, firefly/Renilla luciferase, luminescence, FRG1 inhibition for FSHD, primary screen (AID 1084); settings: FRG1 promoter luciferase, higher = more signal, called active from +8 up or from −8 down
[9] = small molecules captured by biotinylated probe aFST – biochemical, small-molecule microarray, fluorescence 635/667, stem cell growth factor project, primary screen (AID 1086); settings: higher = more signal;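 note: score merges 667 nm fluorescence with signal-to-noise of each printed compound spot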
[10] = binders of probe aHhip on microarray, primary screen, stem cell growth factor project, biochemical, small-molecule microarray, fluorescence 635/667 (AID 1087); settings: higher = more signal;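 note: score merges spot fluorescence at 667nm with spot signal to noise ratio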
[11] = test system: PRMT1 (protein arginine N-methyltransferase 1); test: small molecules binding arginine methyltransferase PRMT1 – biochemical, small-molecule microarray, 635 nm fluorescence, primary screen (AID 1088); settings: higher = more signal;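 note: binding of Prmt1 protein to compounds spotted on small-molecule microarray slides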
[12] = growth effects on S. cerevisiae YJM789 – YJM789 clinical isolate, OD600, 24 h, basal, primary screen (AID 1089); settings: higher = more signal, called active from +8 up or from −8 down;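 note: growth of clinical yeast isolate S. cerevisiae YJM 789 seeded 1000 cells per well; test concentration not given here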
[13] = S. pombe growth modifiers, basal conditions – strain 972, OD600, 24 h, no modulator, primary screen (AID 1090);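 note: basal condition with compound alone and no growth modifier present; test concentration not given here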; settings: S. pombe 972 growth, higher = more signal, called active from +8 up or from −8 down
[14] = budding yeast growth modifiers under rapamycin – strain BY4716, OD600, 96 h, primary screen (AID 1091); note: test concentration not given here; settings: S. cerevisiae BY4716 + rapamycin, higher = more signal, called active from +8 up or from −8 down
[15] = biological target: Torsin-1A-interacting protein 2 (Homo sapiens) (UniProt Q8NFQ8); test: small molecules binding lysate-expressed LULL1 – cell lysate, human LULL1 lysate, 635/667 nm fluorescence, primary screen (AID 1092); settings: small-molecule microarray, hLULL1 lysate binding, 635 nm fluorescence; higher = more signal;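 note: probe is lysate of COS7 cells overexpressing human LULL1; score merges per-feature 667 nm fluorescence with signal-to-noise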
Torsin-1A-interacting protein 2 (Homo sapiens), sequence (Q8NFQ8 whole entry, looked up): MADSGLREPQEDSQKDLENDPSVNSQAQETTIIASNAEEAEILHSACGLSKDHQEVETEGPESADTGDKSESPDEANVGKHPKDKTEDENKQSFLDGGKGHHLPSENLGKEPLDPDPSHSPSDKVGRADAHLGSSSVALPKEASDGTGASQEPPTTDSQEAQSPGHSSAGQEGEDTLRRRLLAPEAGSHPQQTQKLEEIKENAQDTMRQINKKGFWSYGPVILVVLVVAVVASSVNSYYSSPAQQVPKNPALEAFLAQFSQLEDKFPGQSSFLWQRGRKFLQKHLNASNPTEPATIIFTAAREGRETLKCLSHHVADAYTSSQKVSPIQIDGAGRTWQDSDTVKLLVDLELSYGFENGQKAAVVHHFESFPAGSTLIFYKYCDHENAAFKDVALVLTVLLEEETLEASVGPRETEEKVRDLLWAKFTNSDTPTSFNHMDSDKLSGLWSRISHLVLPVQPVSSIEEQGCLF

[16] = optical density change of DRC41 E. coli – strain DRC41, OD650, 24 h, E. coli filamentation project, primary screen (AID 1093);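 note: MC1000 strain lacking acrAB efflux and sulA so SOS filamentation is blocked; test concentration not given here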; settings: E. coli DRC41 growth, higher = more signal, called active from +8 up or from −8 down
[17] = probe aLefty2 binding to arrayed compounds – biochemical, biotinylated probe, 635/667 nm fluorescence, primary screen (AID 1094); settings: small-molecule microarray, higher = more signal;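 note: score merges spot fluorescence near 667 nm with spot signal-to-noise ratio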
[18] = test system: Noggin (protein binding on small-molecule microarray); test: small molecules binding Noggin protein – biochemical, 635/667 nm fluorescence, primary screen (AID 1095); settings: 635 nm fluorescence, higher = more signal;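 note: score merges 667 nm feature fluorescence with signal to noise over triplicate slides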
[19] = biological target: Neurogenic locus notch homolog protein 3 (Homo sapiens) (UniProt Q9UM47); test: small molecules binding NOTCH3 protein – biochemical, 635/667 nm fluorescence, primary screen (AID 1096); settings: small-molecule microarray, 635 nm fluorescence, higher = more signal
[20] = probe aEGFR binding to arrayed compounds – biochemical, biotinylated probe, 635/667 nm fluorescence, primary screen (AID 1097); settings: small-molecule microarray, higher = more signal;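 note: probe is a biotinylated anti-EGFR antibody binding compounds printed on slides; score combines fluorescence near 667 nm and signal to noise of each spot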

| SMILES | composite z-score [1] | composite z-score [2] | composite z-score [3] | composite z-score [4] | composite z-score [5] | composite z-score [6] | composite z-score [7] | z-score [8] | composite z-score [9] | composite z-score [10] | composite z-score [11] | z-score [12] | z-score [13] | z-score [14] | composite z-score [15] | z-score [16] | composite z-score [17] | composite z-score [18] | composite z-score [19] | composite z-score [20] |
| --- | --- | --- | --- | --- | --- | --- | --- | --- | --- | --- | --- | --- | --- | --- | --- | --- | --- | --- | --- | --- |
| C=C(/C=C\CNS(=O)(=O)c1ccc(C)cc1)[C@H](O)[C@H]1CCCN1S(=O)(=O)c1ccccc1[N+](=O)[O-] | -0.0107 | 0.014 | -0.114 | 0.108 | 0.361 | 0.618 | 0.577 | -4.49 (inactive) | -0.105 | 0.0373 | -0.196 | 1.89 (inactive) | 1.09 (inactive) | 35.1 (active) | 0.782 | 0.753 (inactive) | -0.139 | 0.177 | 0.221 | -0.0567 |
| Cc1ccc(S[C@]2(C(=O)NC(C)C)CC(=O)N(Cc3ccccc3)[C@@H]2c2ccc(CO)cc2)cc1 | 0.466 | -0.488 | -0.0909 | -1 | -1.25 | 1.56 | 0.57 | -2.62 (inactive) | -0.604 | 0.0373 | -0.251 | -1.58 (inactive) | 0.433 (inactive) | -0.632 (inactive) | 0.228 | 1.31 (inactive) | -0.0593 | -0.371 | -0.312 | -0.18 |
| COc1ccc(CCNC(=O)[C@@H]2c3ccccc3C(=O)N(C(C)C)[C@H]2c2ccc(CO)cc2)cc1 | 1.42 | -0.489 | -0.142 | -0.92 | -1.48 | 0.0203 | 0.209 | -1.15 (inactive) | -0.36 | -0.379 | -0.592 | 0.342 (inactive) | -0.264 (inactive) | -0.0884 (inactive) | 2.05 | 1.39 (inactive) | 0.0129 | -1.3 | -2.01 | -0.238 |
| COc1cccc(C)c1NC(=O)O[C@H]1[C@H](OC(=O)Nc2ccccc2)[C@@H](OC(=O)Nc2ccccc2)[C@@H](OC)O[C@@H]1CO | -0.0439 | 0.639 | 0.0811 | 1.06 | 1.48 | 1.81 | 1.46 | 0.91 (inactive) | 0.837 | 0.149 | 1.56 | 1.52 (inactive) | 0.176 (inactive) | 4.1 (inactive) | 3.36 | -0.93 (inactive) | 0.0321 | 0.902 | 1.12 | 0.0182 |
| COC(=O)C(CC#Cc1ccc2c(c1)[C@]1(C(=O)N2)[C@H](C(=O)N2CCN(c3ncccn3)CC2)[C@H]2C(=O)O[C@H](c3ccccc3)[C@H](c3ccccc3)N2[C@@H]1c1ccc(O)cc1)C(=O)OC | 2.65 | 0.987 | 0.374 | 1.01 | 1.53 | 1.44 | 1.31 | 1.41 (inactive) | 2.24 | 0.102 | 1.53 | 1.04 (inactive) | 1.1 (inactive) | 0.183 (inactive) | 3.25 | -0.333 (inactive) | 0.759 | 1.73 | 1.01 | 1.05 |
| Cc1cccc([C@H]2C[C@H]3C(Br)=C[C@@]2(CO)C(=O)[C@]32CO2)c1 | -0.053 | -0.65 | -0.125 | 0.0924 | -0.368 | 0.131 | 0.708 | 1.46 (inactive) | 0.275 | -0.0994 | 0.378 | -1.54 (inactive) | -2.89 (inactive) | -0.75 (inactive) | 2.39 | -0.316 (inactive) | -0.114 | 0.783 | 0.353 | -0.219 |
| CCCCC=C[C@@H](NC(=O)C(C)(C)C)c1ccccc1 | 0.0905 | 0.161 | 0.0775 | 0.57 | 1.5 | 1.07 | 0.357 | -0.751 (inactive) | 0.553 | 0.388 | 0.956 | 0.924 (inactive) | 1.84 (inactive) | 4.33 (inactive) | 1.08 | -1.46 (inactive) | 0.0769 | -0.0096 | 1.11 | 0.313 |
| COCCOC(=O)N1C(=O)[C@@]2(c3cc(C#CCCO)ccc31)[C@H](C(=O)N1CCN(c3ncccn3)CC1)[C@H]1C(=O)O[C@H](c3ccccc3)[C@H](c3ccccc3)N1[C@@H]2c1ccc(OCCO)cc1 | -0.372 | 0.713 | 0.0001 | 0.641 | 0.718 | 1.53 | 1.3 | -0.31 (inactive) | 0.832 | -0.171 | 1.53 | 2.26 (inactive) | 1.9 (inactive) | 5.64 (inactive) | 3.11 | -0.466 (inactive) | -0.025 | 0.86 | 1.05 | 0.0193 |
| C=C(C(=O)CC[C@@H](OC(=O)c1cccnc1)c1cccc(OCCO)c1)C(C)C | -0.512 | -0.0785 | -0.167 | 0.684 | -0.0786 | -0.145 | -0.284 | 1.2 (inactive) | 0.267 | -0.236 | 0.271 | -1.11 (inactive) | -0.0738 (inactive) | 1.04 (inactive) | -0.826 | 1.12 (inactive) | -0.0962 | 0.597 | 0.144 | 0.0391 |
| O=C1NC(=O)C2C1C=CC(C(O)C(O)CO)N2Nc1ccccn1 (stereo not given) | -0.304 | -0.0729 | -0.154 | 0.383 | 0.864 | 0.548 | 0.515 | -0.708 (inactive) | 0.0126 | -0.191 | 0.635 | -0.517 (inactive) | 0.294 (inactive) | -0.73 (inactive) | 0.541 | -1.02 (inactive) | -0.343 | 0.349 | 0.32 | 0.0713 |
